For 21 compounds, max response, outcome and Potency results are on record in PubChem BioAssay (NCATS).

Each structure is given as a SMILES string. Several values for one entry are separate records, joined by “and”; a condition that tells them apart may be missing. Equal values may be shown once. Records with an inconclusive call do not appear. A number with no mark means an inactive call. Activity calls are given as the source filed them. Calls come from the whole dose curve; as a rule, active = well fitted inhibition curve with a large enough effect; inconclusive = small, poorly fitted or top-dose-only effect; inactive = flat fitted curve, though single readings scatter.

The subject of assay [1] is CRL-7250. Kind of assay: Cytotoxic Profiling of Annotated Libraries Using Quantitative High-Throughput Screening (AID 1296008). For max response: % is set by controls: 0 for no effect and ±100 for the full control effect. To be noted: Five cell lines viability, CellTiter-Glo ATP luminescence, 48-72 h; max response: hits give low values. Put shortly: (§1)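 Cells exposed to compounds for 48 or 72 hr at 37 degrees Celsius. Viability read as ATP-coupled luminescence with CellTiter-Glo after 10 min at room temperature.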
(In general: ATP-based viability assays read luminescence as a measure of living cells.)

Assay [2] concerns HEK293. The description is as above. To be noted: Five cell lines viability, CellTiter-Glo ATP luminescence, 48-72 h; max response: hits give low values. Put shortly: as §1
The subject of assay [3] is HaCat. The description is as above. Conditions: Five cell lines viability, CellTiter-Glo ATP luminescence, 48-72 h; max response: hits give low values. Put shortly:
as §1

Assay [4] has as its system KB-3-1. The assay is described as above. Conditions: Five cell lines viability, CellTiter-Glo ATP luminescence, 48-72 h; max response: hits give low values. In a few lines: as §1
Assay [5] relates to NIH3T3. Described as above. Conditions: Five cell lines viability, CellTiter-Glo ATP luminescence, 48-72 h; max response: hits give low values. In a few lines:
as §1

Assay [6] deals with MCC-13. As to the kind of experiment: qHTS assay to identify novel small-molecules to repurpose for Merkel cell carcinoma treatment (AID 1296009). Conditions: MCC and control cell lines, CellTiter-Glo viability, 72 h; series mostly up to 46 µM. Put shortly:
(§2)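 CellTiter-Glo luminescence after 72 hr compound exposure at 37 degree celsius gave cell viability. Libraries NPC and MIPE were run as 8- and 11-point dose responses; RLUs normalized to DMSO (negative) and no-cell (cytotoxicity) controls.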
(In general: qHTS replaces the single test concentration by a dilution series.)

The test system of assay [7] is W2. As to the kind of experiment: qHTS profiling for inhibitors of Plasmodium falciparum proliferation (AID 504749). Note: potency is the fitted concentration of half-maximal effect. To be noted: P. falciparum in erythrocytes, SYBR Green DNA, 72 h; series mostly up to 28.7 µM. Put shortly:
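SYBR Green fluorescence (ex 485 nm, em 535 nm) reports parasite DNA after 72 h compound exposure of infected red cells at 0.3% parasitemia, 2.5% hematocrit; signal normalized to 0.29 uM artemisinin and vehicle wells.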

The subject of assay [8] is HACAT. Kind of assay: qHTS assay to identify novel small-molecules to repurpose for Merkel cell carcinoma treatment (AID 1296009). To be noted: MCC and control cell lines, CellTiter-Glo viability, 72 h; at 44.8 µM (top of the series) unless noted. Put shortly:
as §2

The test system of assay [9] is HEK293T. The description is as above. To be noted: MCC and control cell lines, CellTiter-Glo viability, 72 h; at 44.8 µM (top of the series) unless noted. Put shortly: as §2
Note: nearly all actives have a fitted effect of over 60% in size.

On to `CCN[C@@H](C)Cc1ccccc1`, for which the max response in assay [1] was -24.3%; in assay [2], -15.1%; in assay [3], -12.1%; in [4] it was 4.57%; in assay [5], -15.7%. In addition, the outcome in assay [6] was inactive.

For `C#C[C@]1(O)CC[C@H]2[C@@H]3CCC4=CC(=O)CC[C@]4(C)[C@H]3CC[C@@]21C`, the max response in assay [1] is -4.49%; in assay [2], 2.42%; in assay [3], 2.04%; in [4] it was -5.39% and -1.95%; in [5] it was 4.32%. Besides, the call in [6] was inactive.

For the compound `c1ccc2c(c1)sc1ccccc12`, the Potency entry in assay [7] was “inactive”. Further, the max response was 2.83% in [1], 0.977% in [2], -3.8% in assay [3] and -1.3% in assay [4]. The result in [5] and in [6] was inactive.

Consider `NC1=NC(=O)C(c2ccccc2)O1` (configuration not stated), for which the max response in [1] is -3.81%; in [2], 2.82%; in assay [4] it was 4.09%; in assay [5], 3.43%. Further, the compound was called inactive in assay [3], in [8] and in assay [6].

Regarding `CNC(C)(C)Cc1ccccc1`, in assay [7], the Potency entry is “inactive”. Also, the max response in assay [1] is -3%; in [2], -3.64%; in [4], 16.1%; in assay [5], 2.82%. Besides, the result in [3], in [8] and in assay [6] was inactive.

Turning to `CN1C(=O)NC(=O)C(C)(C2=CCCCC2)C1=O` (configuration not stated), the Potency entry in [7] is “inactive”. Also, the max response was -9.98% in [1]; -13.8% in [3]; -0.631% and -0.133% in [4]. Besides, the compound was called inactive in assay [2], in assay [5], in assay [9] and in assay [6].

Consider `CC(C)C[C@H](CN)CC(=O)O`, for which the max response was -0.456% in assay [1]; 2.24% in [2]; -0.0678% in [3]; -13.5% and 1.18% in assay [4]; -13.2% in assay [5]. In addition, the result in assay [6] was inactive.

For `CCC1(c2ccccc2)C(=O)N(COC)C(=O)N(COC)C1=O`, the Potency result in assay [7] was “inactive”. The max response was -1.83% in [1], 3.09% in assay [2], 3.73% in [3] and -3.81% in [4]. Besides, the result in assay [5] and in [6] was inactive.

With `NC(=O)CS(=O)C(c1ccccc1)c1ccccc1` (configuration not stated), in [7], the Potency result is “inactive”. Moreover, the max response was 1.08% in [1]; 2.52% in assay [2]; -6.49% in assay [3]; 3.03% in [4]; -4.5% in assay [5]. Further, the compound was classed as inactive in assay [6].

On to `O=c1[nH]oc2c1CCNC2`, for which, in assay [7], the Potency result is “inactive”. In addition, the max response was -16.5% in assay [1], -2.62% in assay [2], -7.07% in [4] and -9.67% in assay [5]. Moreover, the call in assay [3], in [8] and in [6] was inactive.

Consider `C=CCC1([C@H](C)CCC)C(=O)NC(=O)NC1=O`, for which the max response is 1.74% in assay [1]; 1.82% in [2]; -2.25% in assay [3]; -1.57% in assay [4]; -4.37% in assay [5]. Moreover, in assay [6], the outcome was inactive.

As for `NCCc1ccc(O)cc1`, in [7], the Potency entry is “inactive”. Besides, the max response was -9.28% in assay [1], 1.28% in assay [3] and -7.48% in [4]. Besides, the compound was called inactive in [2], in [5], in assay [9] and in [6].

`Nc1ccc([As](=O)(O)O)cc1`: the max response in assay [1] is 1.05%; in assay [2] it was -6.15%; in assay [3], -3.33%; in assay [4], -4.72%. Besides, the compound was classed as inactive in assay [5] and in [6].

In the case of `CC(C)(C)NCC(O)c1ccccc1Cl` (configuration not stated), the Potency in [7] is 6.01 µM (active). Further, the max response in assay [1] was -15.1%; in [2], -2.46%; in [3] it was -8.54%; in [4] it was 2.34%; in assay [5] it was -6.71%. In assay [6], the compound was called inactive.

For `COc1cc(CCN)cc(OC)c1OC`, the max response in [1] was -14.6%; in [2] it was -9.62%; in [3], -15.9%; in assay [4] it was 2.38%; in assay [5] it was -22.5%. In assay [6], the result was inactive.

In the case of `CN(C)CCc1c[nH]c2cccc(OP(=O)(O)O)c12`, the max response in assay [1] was -37.9%; in assay [2], -1.43%; in assay [3], 4.32%; in assay [4], -1.8%; in assay [5], -11.6%. Further, the call in assay [6] was inactive.

For the compound `CC(C)NC(C)C`, in assay [7], the Potency result is “inactive”. For the same compound, the max response in assay [1] was 1.83%; in assay [2], 1.45%; in assay [3], 1.53%; in assay [4] it was 13.4%. The compound was classed as inactive in assay [5] and in assay [6].

Consider `Cc1ncsc1CCCl`, for which the Potency result in [7] was “inactive”. Moreover, the max response in assay [1] was 3.36%; in assay [2], -8.24%; in assay [3], -12.7%; in assay [4], 6.67%; in assay [5], 0.655%. Besides, the compound was called inactive in [6].

For `COc1cc(CC(C)N)cc(OC)c1OC` (configuration not stated), the max response in [1] is -18.9%; in [2], -9.05%; in assay [3], 2.22%; in [4] it was -7.25%; in assay [5] it was -5.38%. Also, the result in [6] was inactive.

`[N-]=[N+]=CC(=O)OC[C@H](N)C(=O)O`: the max response is -7.47% in [1]; 4.4% in assay [2]; -3.83% in assay [3]; -24.6% in assay [4]; -9.9% in assay [5]. Moreover, the call in [6] was inactive.

`CC(=O)NC1CCSC1=O` (configuration not stated): the max response was -4.93% in assay [1]; -1.96% in [3]; -11.7% and -14.3% in assay [4]; 2.68% in assay [5]. The compound was called inactive in [2], in assay [9] and in [6].
